# Assay outcomes as filed in PubChem.
# Most compounds without a hit are left out; they make up all but 14% or so of the library.
# Shiga toxin inh: blocks Shiga toxin action in Vero cells; Vero cells, Shiga toxin protein synthesis inhibition reporter; inhibition, % at 38.7 µM; AID 2315; 290,000 tested, 9.2% active; in the data active = inhibition mostly above about 28%, no sharp cut-off; inactive = mostly below about 43%; note: 0% is about no effect
# NS1 inh: inhibitors of influenza NS1 protein function; Potency, µM (titrated, usually from 46.1 µM), inactives show top-dose activity, positive = more growth; 270,000 tested, 0.4% active; calls by dose curve; note: potency is the fitted concentration of half-maximal effect; actives are rising curves; nearly all actives have a fitted effect of over 50% in size
#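 A cell-based growth assay was used: compounds that relieve NS1-induced slow growth of budding yeast raise OD600. Assay medium was yeast nitrogen base with ammonium sulphate and -URA supplement, pH 6.0, with 2% galactose.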
# Cycloheximide cs: counter-screen for Shiga toxin inhibitors: cycloheximide protein synthesis inhibition | cell reporter, cycloheximide protein synthesis inhibition counterscreen | max response, % | 300,000 tested, 12% active | AID 2314; in the data active = max response mostly above about 13%, no sharp cut-off; inactive = mostly below about 14%; note: read at 38.3 µM for the half of the compounds with a filed dose; 0% is about no effect
# LmPK inh: blocks Leishmania mexicana pyruvate kinase activity. Potency, µM (top dose mostly 57.5 µM), inactives show at the highest dose activity change, negative = inhibition, hits mostly inhibitors. 290,000 tested, 0.37% active. AID 1721. Q27686. purified LmPK, Kinase-Glo ATP luminescence, 1 h; note: potency is the fitted concentration of half-maximal effect; % is set by controls: 0 for no effect and ±100 for the full control effect
#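 In 50 mM imidazole pH 7.2 with 7 mM MgCl2, LmPK (0.1 nM) turned over PEP (0.5 mM) and ADP (0.1 mM) for 1 h at room temperature. Luciferase read-out of ATP.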
# FBPA Giardia inh: Giardia lamblia aldolase inhibition; A8B2U2; Potency, µM (titrated, usually from 59.6 µM), without a hit: at the highest dose activity, negative = inhibition, hits mostly inhibitors; 290,000 tested, 0.71% active; purified Giardia FBPA; note: potency is the fitted concentration of half-maximal effect; % is set by controls: 0 for no effect and ±100 for the full control effect; nearly all actives have a fitted effect of over 55% in size
# Target sequence (A8B2U2 whole entry, looked up): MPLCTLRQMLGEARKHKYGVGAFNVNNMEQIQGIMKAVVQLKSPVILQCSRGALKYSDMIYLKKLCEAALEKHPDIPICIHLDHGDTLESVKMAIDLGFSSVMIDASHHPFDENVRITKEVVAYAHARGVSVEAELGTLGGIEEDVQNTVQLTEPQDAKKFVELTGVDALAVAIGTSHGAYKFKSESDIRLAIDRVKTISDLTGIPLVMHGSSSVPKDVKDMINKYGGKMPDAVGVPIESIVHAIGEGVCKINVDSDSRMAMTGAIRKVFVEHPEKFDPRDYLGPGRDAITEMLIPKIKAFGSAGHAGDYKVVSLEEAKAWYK
#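 40 nM FBPA preincubated 10 min at RT with compound (up to 57.5 uM final), then substrate plus GAPDH/TPI/NAD/arsenate coupling and diaphorase/resazurin added. Fluorescence read after 20 min at RT, 525/598 nm.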
# * hit, by the source's call; i = inactive; ? = inconclusive; · = not tested or not shown; [ ] = another dose, or the depositor's remark. Unless noted, calls come from the whole dose curve; as a rule, active = well fitted curve in the direction sought with a large enough effect; inconclusive = small, poorly fitted or top-dose-only effect, or another doubt; inactive = no such curve, though single readings can be large; an effect the other way counts as inactive or inconclusive.
SMILES,Shiga toxin inh,NS1 inh,Cycloheximide cs,LmPK inh,FBPA Giardia inh
COCCN1C(=S)NC(c2cccc(C(F)(F)F)c2)C(C(=O)N2CCOCC2)=C1C (stereo unspecified),6,3%,-1,2%,1%
Cc1nc2c(C(=O)N3CCN(C)CC3)cnn2c(C)c1Cc1ccc(Cl)cc1,-15,-5%,1,4%,4%
N#C[C@H](c1ccccc1)N1CCCN([C@@H](C#N)c2ccccc2)C1c1ccccc1O (stereo partly specified),·,-11%,·,·,·
C=CCc1c(C)nc(SC)nc1Nc1ccc(C(C)=O)cc1,82*,-117%,46*,-4%,-4%
CCc1ccc(NC(=O)c2onc(C)c2Cl)cc1,56*,-19%,59*,11%,-4%
COc1cccc(CNC(=O)CSc2ccc(-c3cccs3)nn2)c1,2,·,16,-4%,-10%
Fc1ccccc1CCNCc1cccc(Cl)c1Cl,27,-21%,18*,4%,-6%
Cc1ccc(/C(N)=N/OC(=O)Cc2cccs2)cc1,143*,6%,50*,-6%,0%
COc1cc(/C=C/c2nc3ccccc3s2)cc(OC)c1O,78*,·,41*,-18%,-17%
COc1ccc(NC(=O)Nc2ccccc2SC)cc1,105*,-8%,30*,10µM*,-12%
Nc1ccc(C23CC4CC(CC(O)(C4)C2)C3)cc1,24,12%,28*,-4%,-7%
O=C(Nc1cccc(-c2csc(Nc3ccc(Cl)cc3)n2)c1)c1cccc(C(F)(F)F)c1,42*,-39%,12*,3%,-6%
O=C(Nc1c(F)cc(F)cc1Br)c1cc(-c2ccccc2)on1,·,9%,16*,13%,-2%
COc1ccc(NC(=O)c2onc(C)c2Cl)cc1,89*,-1%,40*,-5%,-4%
O=C(Nc1nnc(SCc2cccnc2)s1)C1CC(=O)N(c2ccc(F)cc2)C1 (stereo unspecified),-3,19%,13,-2%,·
C=CCn1c(NCc2ccc(OC)cc2O)nc2ccccc21,23*,0%,33*,-2%,9%
COc1ccc(S(=O)(=O)Cc2ccc(C(=O)NCc3ccccc3OC)o2)cc1,-6,20%,-6,4%,2%
COc1ccc(CNc2ccc(C)cc2)cc1Br,43*,13%,23*,4%,-6%
CCOc1ccc(NC(=O)CNC(=O)Cc2ccccc2)cc1,2,11%,-3,3%,-2%
CC(=O)NC(Cc1c[nH]c2ccccc12)C(=O)Nc1ccc2c(c1)OCO2 (stereo unspecified),38*,-3%,9,-4%,1%
O=C1CC[C@@H](O)CCN1CC[C@H](Sc1ccccc1)c1ccccc1,1,-15%,-1,1%,7%
CCOC(=O)C1=C(Cc2ccc(C)cc2)C(=O)c2ccccc2C1=O,10,-190%,19*,-20%,4µM*
O=C(O)[C@@H](c1ccccc1)[C@@H](C(=O)O)c1ccccc1,·,-4%,·,·,·
Clc1ccccc1OCc1nn2c(-c3ccncc3)nnc2s1,-6,-6%,-1,4%,7%
CSc1ncccc1C(=O)Nc1cccc(C)n1,31,1%,11,-1%,5%
SMILES,Shiga toxin inh,NS1 inh,Cycloheximide cs,LmPK inh,FBPA Giardia inh
CCCOc1cccc(C(=O)Nc2cccnc2)c1,5,-22%,2,2%,3%
Clc1nc(Nc2ccccc2)nc(Nc2ccccc2)n1,22,-3%,25*,-1%,0%
Cc1cc(NC(=O)C2COc3ccccc3O2)no1 (stereo unspecified),61*,10%,37*,-7%,-9%
CCOc1ccc(NC(=S)c2ccc3ccccc3n2)cc1,38*,-5%,24*,2%,18%
COc1ccc(-c2c(C)nc3c(-c4ccccn4)cnn3c2N)cc1,96*,-6%,59*,-2%,-7%
O=C(c1csc(Nc2ccccc2Cl)n1)N1CCCC1,108*,-43%,53*,0%,3%
Nc1ccc(S(=O)(=O)NC(Cc2ccccc2)C(=O)O)cc1 (stereo unspecified),-12,6%,-1,2%,-7%
O=C(CCc1ccccc1)N1CCN(c2ccc(F)cc2)CC1,-14,-9%,0,-2%,0%
O=c1c(-c2ccccc2)c[nH]n1-c1cccc([N+](=O)[O-])c1,77*,-4%,22*,-1%,?
COc1ccccc1/C=N/n1cnnc1,17,-8%,-7,0%,-2%
NC(N)=NCCC[C@H](NC(=O)c1ccccc1)C(=O)Nc1ccc([N+](=O)[O-])cc1,-6,·,-7,·,0%
C=CC[C@@H]1C=C[C@H](O/N=C\[C@@H](C)[C@H](OCc2ccccc2)C(C)C)[C@H](CO)O1,·,·,·,·,-1%[12.9 µM]
Cc1cc(C)n(-c2nc(-c3cccc(Cl)c3)cs2)n1,35,-7%,23*,10%,-1%
COc1ccc(C2CC(c3ccccc3)Nc3nc(NS(C)(=O)=O)nn32)cc1 (stereo unspecified),36,-1%,-1,0%,12%
COc1ccc(S(=O)(=O)Nc2ccc(NC(C)=O)cc2)cc1[N+](=O)[O-],-6,1%,-1,3%,10%
COc1ccc(-c2cc3cc(OC)c(OC)cc3c(C)n2)cc1,75*,-38%,34*,17%,-18%
NCC(=O)N[C@@H](CCCN=C(N)N)C(=O)NCC(=O)N[C@@H](CCC(=O)O)C(=O)N[C@@H](CO)C(=O)O,-2,·,-6,·,3%
CCN(CC)S(=O)(=O)c1cccc(-c2nnc(SCc3nc4ccccc4s3)o2)c1,82,3%,23*,-1%,-1%
Cc1cccc(N2CCN(C(=O)c3cc(COc4ccc(F)c(F)c4)on3)CC2)n1,59,-35%,40*,3%,·
C=CCc1cccc([C@@H]2[C@@H](C)CC[C@H]3C(=O)N4[C@@H](c5cc(OC)c(OC)c(OC)c5)c5[nH]c6ccccc6c5C[C@H]4C(=O)N23)c1,-5,22µM*,-3,2%,-12%
Cc1cc(C)nc(NC(=O)c2ccc([N+](=O)[O-])o2)n1,13,-5%,7,-1%,-14%
O=C(NCc1ccccc1Cl)C(=O)NCC1OCCN1S(=O)(=O)c1cccs1 (stereo unspecified),28,·,21*,3%,-1%
Cc1cc(C(=O)Nc2c(F)cc(F)cc2Br)no1,26,-50%,14*,-3%,0%
CC(C)C[C@@H](CC(=O)N[C@H](CC(=O)N[C@@H]1CCCC[C@H]1C(=O)N[C@H](CC(=O)N[C@@H](CCC(=O)O)CC(=O)O)Cc1c[nH]c2ccccc12)C(C)C)NC(=O)[C@@H]1CNCC[C@H]1N,·,·,·,·,-22%
O=C1NN(c2ccccc2)C(=O)/C1=C\c1ccc(-c2cc([N+](=O)[O-])ccc2O)o1,-3,4%,0,18µM*,-26%
Cc1ccc(-n2c(C)cc(C(=O)COc3cccnc3[N+](=O)[O-])c2C)cc1,54*,-2%,43*,1%,-10%
Cc1onc(-c2ccccc2Cl)c1C(=O)NCc1ccc(F)cc1,-7,-11%,-1,-15%,-2%
CCOC(=O)[C@@H]1[C@H]2COc3ccccc3[C@@H]2N2C(=O)N(c3ccc(Cl)cc3)C(=O)[C@]12C,15,6%,-3,-1%,-2%
